Among the data in ChEMBL document CHEMBL4513216, “Probing the Open Global Health Chemical Diversity Library for Multistage-Active Starting Points for Next-Generation Antimalarials” (ACS Infect Dis, 2020) are INHIBITION values, retold here.

The whole screen tested about 69,000 compounds, of which about 8,600 (12%) showed an effect of 50% or more. For the sample, strong results were picked, then their nearest neighbours and some compounds at random.

This assay deals with Plasmodium berghei. The experiment in a line: Screen against P. berghei liver stage (PbLuc), transformed with Luciferase, at 10uM. Type of assay: functional, HepG2. The note with it: tested at 10 uM.
Turning to `COc1ccccc1NC(=O)CC(C)NCc1scnc1C` (centres undefined), the INHIBITION was found to be 25.6%.
The value for `CC(=O)N1CCC(C(=O)N2CCCC(Cc3ccccn3)C2)CC1` (centres undefined) was -6.92%.
Turning to `CCS(=O)(=O)CCN(C)C(=O)NC(C)c1ccc(C)s1` (centres undefined), the INHIBITION is given as 22.6%.
The value for `O=S(=O)(c1ccccc1)N1C[C@@H]2COC[C@]2(CN2CCOCC2)C1` was 9.79%.
With `Fc1cccc(N2C[C@H]3CCN(c4cccnc4)C[C@H]3C2)c1`, the INHIBITION is 50.5%.
As for `CCOc1ncnc2c1CCN(S(=O)(=O)c1ccccc1)CC2`, the INHIBITION is 41.2%.
In the case of `CCO[C@H]1CCN(S(=O)(=O)c2cn(C)cn2)[C@H]1Cc1ccccc1` it was -55.5%; in that of `O=C(CCc1cccnc1)N1CCCCC1c1ccn2ccnc2n1` (centres undefined), 45.6%; in that of `c1cncc(CN2Cc3nccn3CC(Cn3cncn3)C2)c1` (centres undefined), 5.41%.
As for `Cc1ccc(C2(CN3CCN(Cc4cnc(C)n4C)CC3)CC2)cc1`, the INHIBITION was 12.8%.
Regarding `CCOC(C)c1noc(CN2CCNCC2)n1` (centres undefined), the INHIBITION is 31.2%.
In the case of `COCCO[C@@H]1CCN(C(=O)c2ccc(C)o2)[C@@H]1Cc1cnn(C)c1` it was 21.6%; in that of `CCCNC(=O)c1cc(Br)c2c(c1)OCCO2`, 31.2%; in that of `COCCN1CCO[C@@H]2CN(C(=O)COc3ccc(C)cc3)C[C@@H]2C1`, 37.9%.
Consider `Cc1nc[nH]c1CN(C)Cc1cnn(-c2ccc(F)cc2)c1`, for which the INHIBITION is on record as -5.22%.
The value for `CCN(Cc1ccoc1)C(=O)NC1CCN(CC2CC2)C1` (centres undefined) was 19.3%.
As for `Cc1nc(NC(=O)N(C)Cc2ccsc2)nn1C`, the INHIBITION is reported as 25.9%.
In the case of `COCc1ncc(CN2CC(Oc3c(C)cccc3C)C2)cn1`, the INHIBITION was found to be 31.2%.
On to `O=C(Cc1cccc(Cl)c1)N[C@@H]1CCNC[C@H]1O`, for which the INHIBITION is 0.547%.
`Cc1cc(C2CCCN(Cc3nnc(Cc4ccccc4)o3)C2)n[nH]1` (centres undefined): the INHIBITION amounted to 17%.
On to `COc1ccc2c(c1)CCN2Cc1nc2c(cnn2C)c(=O)[nH]1`, for which the INHIBITION turned out to be 33.8%.
For the compound `CC(C)N(Cc1ccccn1)Cc1nc2c(cnn2C)c(=O)[nH]1`, the INHIBITION was 25.65%.
The value for `CNC(=O)NC(=O)C(NCc1ccccc1)c1ccccc1` (centres undefined) was 24.8%; that for `Cc1cccc(CO[C@@H]2CC[C@H]3[C@H]2OCCN3Cc2cc(C)on2)n1` was -46.8%; that for `c1cnc(-c2nc(CN3CCCN(Cc4cccs4)CC3)cs2)nc1` was 39.75%.
As to `COc1ccccc1N1CCC(CNCc2ccc(C#N)cc2)C1` (centres undefined), the INHIBITION was 40.9%.
As for `Cc1cccn2c(=O)cc(CN3CCCC3Cn3cccn3)nc12` (centres undefined), the INHIBITION amounted to 65.2%.
Turning to `COc1ccc(C2SCC(=O)Nc3ccsc32)cc1` (centres undefined), the INHIBITION is on record as 67.9%.
Consider `Cc1nn(C)c(N(C)C)c1CNC(C)COc1ccc(F)cc1` (centres undefined), for which the INHIBITION was determined as -59.4%.
In the case of `O=C(COc1ccc(Cl)cc1)Nc1cnc(N2CCOCC2)nc1` it was 52.7%; in that of `Cc1cccc(CN2C[C@@H]3COC[C@]3(CNC(=O)N3CCCC3)C2)n1`, 21%; in that of `Cc1c[nH]c(CN(C)C(C(=O)O)c2c(F)cccc2OC(C)C)n1` (centres undefined), 58.2%.
For the compound `O=C(Nc1ccccc1)N1CCn2c(nnc2C2CCCN2)C1` (centres undefined), the INHIBITION amounted to 46.6%.
With `O=C1NC2(CCN(Cc3ccccc3Cl)CC2)CC1c1ccccc1` (centres undefined), the INHIBITION came to 68.4%.
The value for `COc1ccc(OC)c(C(O)CNC(=O)Nc2cc(C)nn2C)c1` (centres undefined) was 10.35%; that for `CCn1ncnc1CN1CCC(CNC(=O)c2cccc(C)n2)C1` (centres undefined) was 15.4%.
In the case of `O=C(C1CCCC1)N1CCCC2(CCN(c3cnccn3)CC2)C1` it was -9.74%; in that of `CNC(=O)C1CN(C)CCN(CCCOc2ccccc2F)C1` (centres undefined), 8.72%.
For `NC(=O)CCSCc1ccc(Br)c(F)c1`, the INHIBITION stood at 52.8%.
In the case of `COCCN1CCC(NC(=O)C(C)C)CC1` it was -34.4%; in that of `Cc1nc(N2CCOCC2)nc2c1CCN(Cc1cccnc1)CC2`, 4.92%; in that of `CC(C)(C)OC(=O)N1CCC[C@H](NCc2cc[nH]c2)C1`, 49.5%.
In the case of `CCS(=O)(=O)NCCCn1ncc2c(C)cccc21` it was 4.35%.
In the case of `Cc1nc(C(C)NC(=O)c2cn(C/C=C/c3ccccc3)nn2)n[nH]1` (centres undefined), the INHIBITION is given as 29.1%.
For the compound `COc1cc(C(=O)Nc2nc(C)no2)ccc1OC1CCCC1`, the INHIBITION stood at 29.7%.
The value for `CC(C)C(=O)N1CCC(Cc2nccnc2Nc2ccccn2)CC1` was 23.4%; that for `COc1ncnc(N)c1CNCc1ccccc1-n1cccn1` was 30.9%; that for `CN1CCCN(C(=O)c2cc(CN(C)CCc3ccccc3)on2)CC1` was 53.3%.
In the case of `Cc1oncc1C(=O)N1CC[C@H]2[C@H](C[C@@H](CN3CCCC3)N2C)C1`, the INHIBITION worked out at 16.6%.
The value for `O=C(Cc1ccccn1)N1CCc2c(O)nc(-c3cnccn3)nc2C1` was 52%.
Consider `COCCN1CC(O)CN(C(=O)c2ccc(SC)cc2)CC1=O` (centres undefined), for which the INHIBITION amounted to 29%.
In the case of `O=C(Nc1ccc(CC(=O)N2CCSCC2)cc1)NC1CC1`, the INHIBITION turned out to be 53.8%.
Take `Cc1nc[nH]c1CN(C)CC1CCCN(CCc2ccc(Cl)cc2)C1` (centres undefined): the INHIBITION was 33.7%.
With `COc1ccc(Br)c(C(=O)NCC2CCN(S(=O)(=O)C3CC3)CC2)c1`, the INHIBITION turned out to be 38.5%.
